The panel holds about 79,000 compounds, 15% with a hit somewhere; the sample as a whole holds those more often. Activity calls are given as the source filed them. No stated cut-off is given here; in the data, active means growth inhibition above about 70%; inactive means the rest.
Tests used:
[1] = NCI Yeast Anticancer Drug Screen. Data for the sgs1 mgt1 strain (AID 161);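 further: 0% = growth of cultures given vehicle only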; conditions: S. cerevisiae sgs1 mgt1 strain, hits give high values
How it was run: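 Growth of a repair-deficient yeast mutant was monitored after compound treatment and expressed as inhibition relative to vehicle-treated cultures.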

[2] = NCI Yeast Anticancer Drug Screen. Data for the CLN2oe strain (AID 163);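 further: 0% = growth of vehicle-only control cultures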; conditions: S. cerevisiae CLN2oe strain, hits give high values
How it was run: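 Whole-cell yeast growth assay. A strain engineered for altered cell-cycle control received compound, and inhibition relative to vehicle-treated cultures was recorded.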

[3] = NCI Yeast Anticancer Drug Screen. Data for the cln2 rad14 strain (AID 165);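 further: 0% = growth equal to vehicle treated cultures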; conditions: S. cerevisiae cln2 rad14 strain, hits give high values
How it was run: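 Yeast strain cln2 rad14, bearing defects in cell cycle control and DNA repair, serves as the test system; values reflect growth inhibition compared with vehicle.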

[4] = NCI Yeast Anticancer Drug Screen. Data for the bub3 strain (AID 167); conditions: S. cerevisiae bub3 mutant strain, hits give high values
How it was run: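 In this screen, a yeast mutant lacking normal mitotic checkpoint function is challenged with compound. Relative growth versus vehicle gives the inhibition value.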

[5] = NCI Yeast Anticancer Drug Screen. Data for the wt2 strain (AID 169);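 further: 0% = growth of vehicle-treated yeast cultures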; conditions: S. cerevisiae wt2 strain growth inhibition, hits give high values
How it was run: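 Treated yeast vs. vehicle-treated yeast: growth inhibition determined.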

[6] = NCI Yeast Anticancer Drug Screen. Data for the mlh1 strain (AID 171);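 further: 0% = growth of vehicle-treated control cultures of the same strain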; conditions: S. cerevisiae mlh1 strain growth inhibition, hits give high values
How it was run: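 A yeast strain with a defined genetic lesion serves as the test organism. Cultures receive compound or vehicle, and growth is measured.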

[7] = NCI Yeast Anticancer Drug Screen. Data for the sgs1 strain (AID 173);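 further: 0% = growth of vehicle-only control cultures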; conditions: S. cerevisiae sgs1 mutant, hits give high values
How it was run: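 A genetically defined yeast mutant is incubated with the test compound, and its growth is compared to that of the same strain given vehicle.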

[8] = NCI Yeast Anticancer Drug Screen. Data for the mlh1 rad18 strain (AID 175); conditions: S. cerevisiae mlh1 rad18 strain growth inhibition, hits give high values
How it was run: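 Steps: expose repair-defective yeast to compound; measure growth; express inhibition against vehicle-treated controls.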

[9] = NCI Yeast Anticancer Drug Screen. Data for the rad18 strain (AID 177); conditions: S. cerevisiae rad18 mutant growth inhibition, hits give high values
How it was run: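 Measured value is growth inhibition of a yeast strain bearing a DNA repair alteration, referenced to vehicle-treated cells.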

[10] = at 5.0 µM (retest, dose inferred, filed as 0.5)
[11] = at 50.0 µM (retest, dose inferred, filed as 5.0)

Measured: growth inhibition

CCOC(=N)c1ccc(O)c(OC)c1
inactive: [1]; [10] 0% | [1]; [11] -4% | [1]; at 50.0 µM -2.6% | [2]; at 1.2 µM -2% | [2]; at 3.7 µM -5% | [2]; at 11.0 µM 1% | [2]; at 33.0 µM -3% | [2]; at 100.0 µM -1% | [3]; [10] 2% | [3]; [11] 0% | [3]; at 50.0 µM -39.2% | [4]; at 1.2 µM 7% | [4]; at 3.7 µM 17% | [4]; [10] 30% | [4]; at 11.0 µM 48% | [4]; at 33.0 µM 66% | [5]; at 1.2 µM -3% | [5]; at 3.7 µM 6% | [5]; at 11.0 µM -3% | [5]; at 33.0 µM -1% | [5]; at 100.0 µM -2% | [6]; at 1.2 µM -2% | [6]; at 3.7 µM -3% | [6]; at 11.0 µM -2% | [6]; at 33.0 µM 1% | [6]; at 100.0 µM 1% | [7]; at 1.2 µM -3% | [7]; at 3.7 µM -5% | [7]; at 11.0 µM -4% | [7]; at 33.0 µM -3% | [7]; at 100.0 µM 3% | [8]; [10] -1% | [8]; [11] -3% | [8]; at 50.0 µM 17.4% | [9]; at 1.2 µM -1% | [9]; at 3.7 µM -3% | [9]; at 11.0 µM -3% | [9]; at 33.0 µM 0% | [9]; at 100.0 µM 14%
active: [4]; [11] 83% | [4]; at 50.0 µM 86.6% | [4]; at 100.0 µM 79%
